# Values without a mark were called inactive. Active and inactive are the calls of the source.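 Rule for the calls: active = inhibition at or above 50% relative to wild type and mutant plate controls; inactive = inhibition below 50%.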 Peptide text beside a SMILES is read from it. * marks the point of attachment. Cbz = O=C(OCc1ccccc1)*
# Test: inhibitors of Chlamydomonas gravitaxis, primary screen, whole organism, Chlamydomonas reinhardtii, WT vs cilia-less mutant, absorbance, 96-well (AID 463189);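 note: 0% = wild type cc124 cells in DMSO and 100% = ciliumless bld1 mutant cells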
# Details: OD600 absorbance, 2 days, at 10 µM, stronger effect = higher value
row,SMILES,inhibition
1,CCCn1c(=O)c2[nH]c(-c3ccc(OCC(=O)Nc4ccc(C#N)cc4)cc3)nc2n(CCC)c1=O,4.77%
2,CCCCCCCCCCCCCCSCC(=O)O,7.96%
3,NC(=O)c1ncn([C@@H]2O[C@H](CO)[C@@H](O)[C@H]2O)n1,8.25%
4,CCCCCCCCCCCCCCCC(=O)OC(CC(=O)O)C[N+](C)(C)C (stereo not given),2.15%
5,Nc1c2c(nc3ccccc13)CCCC2O (stereo not given),2%
6,O=C1OC(=O)C2C3CCC(O3)C12 (stereo not given),2.39%
7,N#Cc1c(-c2ccccc2)no[n+]1[O-],-3.89%
8,CN1CCc2ccccc2Cc2[nH]c3ccccc3c2CC1,10.8%
9,CCCCCCCCCCCCCCCC(=O)NCCO,8.85%
10,Oc1ccccc1O,-5%
11,CN(C)CCCCSC(=N)N,0.024%
12,O=C(OCCN1CCOCC1)C1(c2ccccc2)CCCCC1,2.35%
13,O=C1NCN(c2ccccc2)C12CCN(CCCC(c1ccc(F)cc1)c1ccc(F)cc1)CC2,-2.36%
14,CN1CCc2cc(Cl)c(O)cc2[C@@H](c2ccccc2)C1,5.1%
15,COC(=O)C(N)Cc1ccc(Cl)cc1 (stereo not given),-0.698%
16,NCC(O)(CS(=O)(=O)O)c1ccc(Cl)cc1 (stereo not given),30.8%
17,CC(C)[C@H](NC(=O)OCc1ccccc1)C(=O)N[C@H](C=O)Cc1ccccc1 (Cbz-Val-Phe-aldehyde),6.09%
18,O=c1onc2n1-c1cc(Br)ccc1OC2,-0.03%
19,O=C(/C=C/c1ccc(O)c(O)c1)OCCc1ccccc1,1.6%
20,N[C@@H](Cc1c[nH]c2ccccc12)C(=O)O,5.27%

row,SMILES,inhibition
1,NCCS,8.28%
2,C=CCN1CCc2cc(O)c(O)cc2C(c2ccccc2)C1 (stereo not given),8.31%
3,CN1CCc2c(cc(O)c(O)c2Cl)C(c2cccc(Cl)c2)C1 (stereo not given),-5.57%
4,CC(C)NC[C@@H](O)c1ccc(O)c(O)c1,3.12%
5,O=C(O)C1=CCCN(CCON=C(c2ccccc2)c2ccccc2)C1,-1.19%
6,CCCc1c(-c2ccc(O)cc2)nn(-c2ccc(O)cc2)c1-c1ccc(O)cc1,6.07%
7,NC(=O)NO,-5.8%
8,NCCCCNS(=O)(=O)c1cccc2c(Cl)cccc12,-1.51%
9,O=c1[nH]c2cc(Cl)c(Cl)cc2[nH]c1=O,5.88%
10,O=C(O)[C@@H]1C[C@H](C(=O)O)N1,1.3%
11,CN(C)CCOC(=O)COc1ccc(Cl)cc1,5.22%
12,C=CCc1ccccc1OCC(O)CN[C@]1(C)CCC[C@H](C(C)(C)NC(=O)CBr)C1 (stereo not given in full),16.4%
13,COc1ccc(CCNC[C@@H](O)c2ccc(O)cc2)cc1OC,-0.226%
14,N[C@H](C(=O)O)c1cc(O)cc(O)c1,-2.67%
15,COc1cccc(C(=O)NCCN2CCN(c3ccc(Cl)cc3)CC2)c1,0.497%
16,c1ccc2nc(C3=NCCN3)ccc2c1,108% (active)
17,CCC(=O)N1CCN(C(=O)c2ccccc2)CC1,0.644%
18,NC12CC3CC(CC(C3)C1)C2,-2.58%
19,CC(C)C(=O)c1c(C(C)C)nn2ccccc12,52.8% (active)
20,O=c1[nH]cnc2[nH]ncc12,6.04%

# — PubChem BioAssay
